Assay results as given in PubChem BioAssay AID1159580 (chemical genetic matrix, 2015).
Out of some 5,500 compounds screened, about 2,000 (36%) were called active. Inconclusive results (about 18%) are left out. Cut-off read from the data, not from the text of the source: active = normalized growth mostly below about 0.91 (no sharp cut-off); inconclusive = no clear call, values can overlap the other calls; inactive = mostly above about 0.92. The list shows a part of the results.

Test: chemical genetic growth profiling, strain panel (AID 1159580);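 note: tested at 20 µM; growth read once vehicle control cultures reached saturation at 30 °C; 1 = growth at the plate median or of vehicle wells; lower values mean less growth of the strain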
Details: growth OD

Measured: normalized growth

C[C@]12CCC3C(CC[C@]4(O)C[C@@H](O)CC[C@]34C=O)[C@@]1(O)CCC2C1=CC(=O)OC1 (stereo partly specified)
inactive: S. cerevisiae deletion strains, locus YJR066W, strain TOR1, stronger effect = lower value 0.934 | S. cerevisiae deletion strains, locus YKL009W, strain mrt4, stronger effect = lower value 0.978 | S. cerevisiae deletion strains, locus YKL068W, stronger effect = lower value 0.966 | S. cerevisiae deletion strains, locus YKL085W, strain MDH1 (second series), stronger effect = lower value 0.978 | S. cerevisiae deletion strains, locus YKL085W, strain MDH1, stronger effect = lower value 0.978 | S. cerevisiae deletion strains, locus YKL160W, strain elf1, stronger effect = lower value 0.972 | S. cerevisiae deletion strains, locus YKL190W, strain CNB1, stronger effect = lower value 0.997 | S. cerevisiae deletion strains, locus YKR001C, strain vps1, stronger effect = lower value 0.986 | S. cerevisiae deletion strains, locus YKR026C, strain gcn3, stronger effect = lower value 0.988 | S. cerevisiae deletion strains, locus YKR091W, strain srl3, stronger effect = lower value 0.981 | S. cerevisiae deletion strains, locus YLL001W, strain dnm1, stronger effect = lower value 0.975 | S. cerevisiae deletion strains, locus YLL026W, stronger effect = lower value 0.986 | S. cerevisiae deletion strains, locus YLL041C, strain sdh2, stronger effect = lower value 0.967 | S. cerevisiae deletion strains, locus YLR027C, strain aat2, stronger effect = lower value 0.958 | S. cerevisiae deletion strains, locus YLR039C, strain RIC1, stronger effect = lower value 0.975 | S. cerevisiae deletion strains, locus YLR058C, strain SHM2, stronger effect = lower value 0.989 | S. cerevisiae deletion strains, locus YLR102C, strain apc9, stronger effect = lower value 0.978 | S. cerevisiae deletion strains, locus YLR113W, strain HOG1, stronger effect = lower value 0.983 | S. cerevisiae deletion strains, locus YLR221C, strain rsa3, stronger effect = lower value 1 | S. cerevisiae deletion strains, locus YLR258W, strain gsy2, stronger effect = lower value 0.965 | S. cerevisiae deletion strains, locus YLR262C, strain YPT6 (second series), stronger effect = lower value 0.957 | S. cerevisiae deletion strains, locus YLR262C, strain YPT6, stronger effect = lower value 0.918 | S. cerevisiae deletion strains, locus YLR268W, strain sec22, stronger effect = lower value 0.979 | S. cerevisiae deletion strains, locus YLR320W, strain mms22, stronger effect = lower value 1.05 | S. cerevisiae deletion strains, locus YLR330W, strain CHS5, stronger effect = lower value 0.983 | S. cerevisiae deletion strains, locus YLR342W, strain FKS1 (second series), stronger effect = lower value 1.01 | S. cerevisiae deletion strains, locus YLR342W, strain FKS1, stronger effect = lower value 0.976 | S. cerevisiae deletion strains, locus YLR357W, strain rsc2, stronger effect = lower value 0.998 | S. cerevisiae deletion strains, locus YLR370C, strain arc18, stronger effect = lower value 0.999 | S. cerevisiae deletion strains, locus YLR371W, strain rom2, stronger effect = lower value 0.963 | S. cerevisiae deletion strains, locus YLR384C, strain iki3, stronger effect = lower value 1 | S. cerevisiae deletion strains, locus YLR418C, strain cdc73, stronger effect = lower value 0.95 | S. cerevisiae deletion strains, locus YML016C, strain PPZ1, stronger effect = lower value 0.99 | S. cerevisiae deletion strains, locus YML032C, strain rad52, stronger effect = lower value 0.976 | S. cerevisiae deletion strains, locus YML120C, strain ndi1, stronger effect = lower value 0.954 | S. cerevisiae deletion strains, locus YML124C, strain tub3, stronger effect = lower value 0.987 | S. cerevisiae deletion strains, locus YMR058W, strain fet3, stronger effect = lower value 0.969 | S. cerevisiae deletion strains, locus YMR078C, strain ctf18, stronger effect = lower value 0.965 | S. cerevisiae deletion strains, locus YMR125W, strain sto1, stronger effect = lower value 0.96 | S. cerevisiae deletion strains, locus YMR129W, stronger effect = lower value 0.982 | S. cerevisiae deletion strains, locus YMR205C, strain PFK2, stronger effect = lower value 0.881 | S. cerevisiae deletion strains, locus YMR231W, strain pep5, stronger effect = lower value 0.999 | S. cerevisiae deletion strains, locus YMR307W, strain GAS1, stronger effect = lower value 0.919 | S. cerevisiae deletion strains, locus YNL067W, strain RPL9B, stronger effect = lower value 1.01 | S. cerevisiae deletion strains, locus YNL071W, strain lat1, stronger effect = lower value 0.958 | S. cerevisiae deletion strains, locus YNL183C, strain NPR1, stronger effect = lower value 0.952 | S. cerevisiae deletion strains, locus YNL209W, strain ssb2, stronger effect = lower value 0.974 | S. cerevisiae deletion strains, locus YNL233W, strain BNI4, stronger effect = lower value 1.03 | S. cerevisiae deletion strains, locus YNL248C, strain rpa49, stronger effect = lower value 0.943 | S. cerevisiae deletion strains, locus YNL250W, strain rad50, stronger effect = lower value 0.968 | S. cerevisiae deletion strains, locus YNL271C, strain bni1, stronger effect = lower value 0.981 | S. cerevisiae deletion strains, locus YNL298W, strain CLA4, stronger effect = lower value 0.964 | S. cerevisiae deletion strains, locus YNL307C, strain MCK1, stronger effect = lower value 0.983 | S. cerevisiae deletion strains, locus YNL322C, strain KRE1 (second series), stronger effect = lower value 0.975 | S. cerevisiae deletion strains, locus YNL322C, strain KRE1, stronger effect = lower value 0.99 | S. cerevisiae deletion strains, locus YNR049C, strain mso1, stronger effect = lower value 0.971 | S. cerevisiae deletion strains, locus YNR052C, strain pop2, stronger effect = lower value 0.977 | S. cerevisiae deletion strains, locus YOL012C, strain htz1 1.05 | S. cerevisiae deletion strains, locus YOL147C, strain pex11, stronger effect = lower value 0.981 | S. cerevisiae deletion strains, locus YOR001W, strain rrp6, stronger effect = lower value 1.01 | S. cerevisiae deletion strains, locus YOR061W, strain CKA2, stronger effect = lower value 0.963 | S. cerevisiae deletion strains, locus YOR069W, strain VPS5, stronger effect = lower value 0.984 | S. cerevisiae deletion strains, locus YOR070C, strain gyp1, stronger effect = lower value 0.998 | S. cerevisiae deletion strains, locus YOR080W, strain dia2, stronger effect = lower value 0.988 | S. cerevisiae deletion strains, locus YOR083W, strain WHI5, stronger effect = lower value 0.939 | S. cerevisiae deletion strains, locus YOR106W, strain vam3, stronger effect = lower value 0.9 | S. cerevisiae deletion strains, locus YOR136W, strain idh2, stronger effect = lower value 0.981 | S. cerevisiae deletion strains, locus YOR144C, strain elg1, stronger effect = lower value 0.985 | S. cerevisiae deletion strains, locus YOR184W, strain ser1, stronger effect = lower value 0.975 | S. cerevisiae deletion strains, locus YOR231W, strain MKK1, stronger effect = lower value 1 | S. cerevisiae deletion strains, locus YOR265W, strain rbl2, stronger effect = lower value 0.975 | S. cerevisiae deletion strains, locus YOR270C, strain vph1, stronger effect = lower value 0.997 | S. cerevisiae deletion strains, locus YOR290C, strain snf2, stronger effect = lower value 0.894 | S. cerevisiae deletion strains, locus YOR316C, strain cot1, stronger effect = lower value 0.982 | S. cerevisiae deletion strains, locus YPL051W, strain arl3, stronger effect = lower value 0.995 | S. cerevisiae deletion strains, locus YPL055C, strain LGE1, stronger effect = lower value 1 | S. cerevisiae deletion strains, locus YPL078C, strain atp4, stronger effect = lower value 0.942 | S. cerevisiae deletion strains, locus YPL106C, strain sse1, stronger effect = lower value 0.871 | S. cerevisiae deletion strains, locus YPL240C, strain hsp82, stronger effect = lower value 0.988 | S. cerevisiae deletion strains, locus YPL256C, strain CLN2, stronger effect = lower value 0.974 | S. cerevisiae deletion strains, locus YPR119W, strain clb2, stronger effect = lower value 0.983 | S. cerevisiae deletion strains, locus YPR141C, strain kar3, stronger effect = lower value 0.982 | S. cerevisiae deletion strains, locus YPR163C, strain tif3, stronger effect = lower value 0.967 | S. cerevisiae deletion strains, locus YPR167C, strain met16, stronger effect = lower value 0.975 | S. cerevisiae deletion strains, strain wtn01, stronger effect = lower value 1.01 | S. cerevisiae strains, strain wild type, stronger effect = lower value 0.981
